In the supplement of paper PMC10849652:
Targets with a hit are over-represented here; the source holds about 7,900 in all. About 0.6% of all pairs of compound and target were hits. A number with no mark means an inactive call.

Columns and labels:
Assay in all cases: log2 fold change, soluble protein after heating vs DMSO (PISA); higher = thermal stabilisation; K562 cells, 10 uM, 30 min; active = over 0.2 and 3.5 SD of the protein, either way, in both replicates (recomputed)
erlotinib = compound: C#Cc1cccc(Nc2ncnc3cc(OCCOC)c(OCCOC)cc23)c1 [erlotinib]
In short: (§1)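 Soluble protein was quantified by TMTpro 16plex LC-MS/MS after channel sums were equalised. It was obtained as the supernatant after 21,000xg for 90 min from pooled aliquots of K562 cells (2×10^6 cells/mL, 10 μM compound, 30 min) heated for 3 min across 48°C-58°C and extracted in PBS with 0.5% NP-40 at 4°C. Thermal stability values are relative to control samples and come from duplicates. They are given as log2 fold changes.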

[1] = compound: C/C(=N\NC(=O)C1=CC(=CC=C1)S(=O)(=O)N2CCOCC2)/C3=C(C=CC(=C3)Cl)O
In short: as §1

[2] = compound: C1=CC(=C(C=C1Cl)C2=NC3=NC=CN=C3C(=N2)NC4=CC=NC=C4)F
In short: as §1

[3] = compound: C1=CC(=CC=C1C2=NC3=C(N2)C=C(C=C3)C(=O)N)OC4=CC=C(C=C4)Cl
In short: as §1

[4] = compound: C1=CC2=C(C=CC(=C2)/C=C\3/C(=O)NC(=NCC4=CC=CS4)S3)N=C1
In short: as §1

[5] = compound: C1=CC2=NC=CN=C2C=C1/C=C/3\C(=O)NC(=O)S3
In short: as §1

[6] = compound: C1=CC=C(C=C1)C2=NC(=C(N2)C3=CC=NC=C3)C4=CC(=C(C=C4)Cl)O
In short: as §1

[7] = compound: C1=CC=C2C(=C1)C3=NNC4=CC=CC(=C43)C2=O
In short: as §1

[8] = compound: C1CCN(C1)C(=O)NC2=CC=CC(=C2)NC3=NC=C(C(=N3)NCCC4=CN=CN4)Br
In short: as §1

[9] = compound: C1CN(CCC1(CC2=CC=C(C=C2)Cl)N)C3=NC=NC4=C3C=CN4
In short: as §1

UniProt O94967, sequence (O94967 whole entry, looked up): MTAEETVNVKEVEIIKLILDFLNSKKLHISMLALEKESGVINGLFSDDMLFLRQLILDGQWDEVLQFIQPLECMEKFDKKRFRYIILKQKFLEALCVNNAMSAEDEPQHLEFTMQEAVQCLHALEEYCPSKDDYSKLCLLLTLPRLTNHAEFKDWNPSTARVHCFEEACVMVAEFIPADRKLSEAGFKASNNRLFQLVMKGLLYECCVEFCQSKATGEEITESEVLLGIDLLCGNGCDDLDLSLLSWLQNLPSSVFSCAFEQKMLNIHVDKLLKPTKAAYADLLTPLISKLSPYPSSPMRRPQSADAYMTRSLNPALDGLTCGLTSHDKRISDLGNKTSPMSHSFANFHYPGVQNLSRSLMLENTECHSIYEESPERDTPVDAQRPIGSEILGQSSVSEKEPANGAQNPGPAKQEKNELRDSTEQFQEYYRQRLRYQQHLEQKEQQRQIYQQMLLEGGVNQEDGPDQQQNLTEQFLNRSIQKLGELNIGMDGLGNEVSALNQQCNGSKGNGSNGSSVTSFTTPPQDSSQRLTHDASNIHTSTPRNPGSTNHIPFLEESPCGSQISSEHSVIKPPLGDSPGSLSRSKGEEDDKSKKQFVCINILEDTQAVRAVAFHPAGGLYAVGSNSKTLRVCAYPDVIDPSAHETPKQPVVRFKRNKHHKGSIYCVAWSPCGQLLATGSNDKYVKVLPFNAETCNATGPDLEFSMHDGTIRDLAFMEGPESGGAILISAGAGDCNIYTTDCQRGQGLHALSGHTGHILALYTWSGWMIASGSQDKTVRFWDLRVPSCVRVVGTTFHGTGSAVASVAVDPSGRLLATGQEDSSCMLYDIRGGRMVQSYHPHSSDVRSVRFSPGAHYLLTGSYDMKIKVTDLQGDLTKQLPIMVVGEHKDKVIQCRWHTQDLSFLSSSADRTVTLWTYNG
UniProt Q969X6, sequence (Q969X6 whole entry, looked up): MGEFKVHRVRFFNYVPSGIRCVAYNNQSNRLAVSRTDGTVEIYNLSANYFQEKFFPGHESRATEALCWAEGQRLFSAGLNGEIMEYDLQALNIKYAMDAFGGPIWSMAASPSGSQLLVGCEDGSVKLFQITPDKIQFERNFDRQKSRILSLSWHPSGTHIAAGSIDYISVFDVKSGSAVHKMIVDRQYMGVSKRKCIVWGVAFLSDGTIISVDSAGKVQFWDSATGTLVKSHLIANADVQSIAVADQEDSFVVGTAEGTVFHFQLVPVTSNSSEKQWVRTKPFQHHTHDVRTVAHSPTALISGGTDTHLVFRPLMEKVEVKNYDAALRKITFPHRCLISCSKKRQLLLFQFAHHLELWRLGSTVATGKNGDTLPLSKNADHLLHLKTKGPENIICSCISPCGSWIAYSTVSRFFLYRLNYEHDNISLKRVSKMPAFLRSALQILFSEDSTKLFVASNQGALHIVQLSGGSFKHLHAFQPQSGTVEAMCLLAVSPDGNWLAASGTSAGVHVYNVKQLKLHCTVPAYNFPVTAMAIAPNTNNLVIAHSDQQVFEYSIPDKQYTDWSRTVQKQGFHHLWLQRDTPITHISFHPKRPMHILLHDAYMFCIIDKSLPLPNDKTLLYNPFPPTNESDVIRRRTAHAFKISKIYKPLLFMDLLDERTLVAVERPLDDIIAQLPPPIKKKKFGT
UniProt P68366, sequence (P68366 whole entry, looked up): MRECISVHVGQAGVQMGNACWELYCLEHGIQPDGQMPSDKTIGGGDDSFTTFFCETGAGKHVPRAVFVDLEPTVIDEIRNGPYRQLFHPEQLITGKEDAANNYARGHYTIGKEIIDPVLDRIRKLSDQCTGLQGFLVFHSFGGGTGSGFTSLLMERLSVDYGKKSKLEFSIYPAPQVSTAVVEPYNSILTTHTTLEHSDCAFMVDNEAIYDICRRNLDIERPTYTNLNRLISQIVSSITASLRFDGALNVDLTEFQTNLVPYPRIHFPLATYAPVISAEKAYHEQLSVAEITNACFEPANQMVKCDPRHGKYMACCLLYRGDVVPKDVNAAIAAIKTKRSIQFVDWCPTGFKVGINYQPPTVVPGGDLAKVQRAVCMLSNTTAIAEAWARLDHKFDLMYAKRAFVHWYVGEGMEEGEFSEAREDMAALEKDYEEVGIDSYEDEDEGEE
UniProt Q9H267, sequence (Q9H267 whole entry, looked up): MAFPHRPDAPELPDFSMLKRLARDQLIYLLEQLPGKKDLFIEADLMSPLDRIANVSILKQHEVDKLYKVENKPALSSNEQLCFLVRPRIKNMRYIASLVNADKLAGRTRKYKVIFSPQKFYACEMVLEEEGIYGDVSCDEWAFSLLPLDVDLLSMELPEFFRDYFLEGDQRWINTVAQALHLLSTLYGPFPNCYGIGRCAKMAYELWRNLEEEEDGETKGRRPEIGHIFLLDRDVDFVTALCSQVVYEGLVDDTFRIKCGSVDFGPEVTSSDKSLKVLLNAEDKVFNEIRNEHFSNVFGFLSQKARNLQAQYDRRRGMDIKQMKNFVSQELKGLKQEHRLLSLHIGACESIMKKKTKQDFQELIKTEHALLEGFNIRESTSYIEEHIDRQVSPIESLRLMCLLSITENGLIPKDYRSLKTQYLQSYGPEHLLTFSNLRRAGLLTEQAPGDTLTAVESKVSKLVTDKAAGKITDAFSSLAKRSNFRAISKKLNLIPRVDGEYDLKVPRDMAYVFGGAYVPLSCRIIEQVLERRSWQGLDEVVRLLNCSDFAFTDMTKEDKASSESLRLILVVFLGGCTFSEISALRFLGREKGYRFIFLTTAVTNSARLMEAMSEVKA
UniProt A6NHL2, sequence (A6NHL2 whole entry, looked up): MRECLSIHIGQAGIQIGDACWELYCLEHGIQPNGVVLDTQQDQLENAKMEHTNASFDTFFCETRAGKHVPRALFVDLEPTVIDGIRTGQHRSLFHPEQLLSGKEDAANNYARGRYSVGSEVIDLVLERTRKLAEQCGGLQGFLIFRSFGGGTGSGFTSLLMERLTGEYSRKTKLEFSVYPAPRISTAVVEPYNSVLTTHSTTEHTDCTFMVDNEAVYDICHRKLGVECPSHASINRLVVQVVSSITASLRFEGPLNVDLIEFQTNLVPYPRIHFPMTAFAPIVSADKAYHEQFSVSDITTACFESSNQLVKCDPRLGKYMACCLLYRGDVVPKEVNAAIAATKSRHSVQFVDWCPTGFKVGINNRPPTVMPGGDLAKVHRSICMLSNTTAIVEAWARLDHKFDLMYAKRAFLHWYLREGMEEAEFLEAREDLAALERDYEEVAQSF
UniProt P13010, sequence (P13010 whole entry, looked up): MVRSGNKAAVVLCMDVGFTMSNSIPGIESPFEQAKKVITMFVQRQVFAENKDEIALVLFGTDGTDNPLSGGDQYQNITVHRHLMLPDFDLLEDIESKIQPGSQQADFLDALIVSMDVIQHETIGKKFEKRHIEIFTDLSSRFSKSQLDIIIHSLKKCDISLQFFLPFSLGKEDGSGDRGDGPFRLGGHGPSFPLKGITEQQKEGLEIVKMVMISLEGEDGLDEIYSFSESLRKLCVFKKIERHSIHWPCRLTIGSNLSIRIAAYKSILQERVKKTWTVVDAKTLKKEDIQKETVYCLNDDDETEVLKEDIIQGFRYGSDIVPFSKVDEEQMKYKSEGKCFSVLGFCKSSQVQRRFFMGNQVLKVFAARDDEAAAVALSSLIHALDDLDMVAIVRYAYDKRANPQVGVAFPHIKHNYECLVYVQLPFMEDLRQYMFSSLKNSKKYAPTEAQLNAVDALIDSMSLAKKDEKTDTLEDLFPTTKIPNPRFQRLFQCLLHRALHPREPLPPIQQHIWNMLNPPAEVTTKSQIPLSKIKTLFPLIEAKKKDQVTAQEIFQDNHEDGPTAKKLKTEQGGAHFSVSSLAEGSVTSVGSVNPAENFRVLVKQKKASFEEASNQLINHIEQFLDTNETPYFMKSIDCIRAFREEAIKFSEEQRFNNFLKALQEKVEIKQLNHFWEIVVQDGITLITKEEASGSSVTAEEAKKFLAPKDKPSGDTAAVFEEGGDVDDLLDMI
UniProt Q9Y3C0, sequence (Q9Y3C0 whole entry, looked up): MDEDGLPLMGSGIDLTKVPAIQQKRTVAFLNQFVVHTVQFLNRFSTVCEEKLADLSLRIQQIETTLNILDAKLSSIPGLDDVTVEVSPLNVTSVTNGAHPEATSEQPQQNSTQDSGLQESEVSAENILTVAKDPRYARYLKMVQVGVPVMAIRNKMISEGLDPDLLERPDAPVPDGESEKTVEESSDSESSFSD
UniProt O14773, sequence (O14773 whole entry, looked up): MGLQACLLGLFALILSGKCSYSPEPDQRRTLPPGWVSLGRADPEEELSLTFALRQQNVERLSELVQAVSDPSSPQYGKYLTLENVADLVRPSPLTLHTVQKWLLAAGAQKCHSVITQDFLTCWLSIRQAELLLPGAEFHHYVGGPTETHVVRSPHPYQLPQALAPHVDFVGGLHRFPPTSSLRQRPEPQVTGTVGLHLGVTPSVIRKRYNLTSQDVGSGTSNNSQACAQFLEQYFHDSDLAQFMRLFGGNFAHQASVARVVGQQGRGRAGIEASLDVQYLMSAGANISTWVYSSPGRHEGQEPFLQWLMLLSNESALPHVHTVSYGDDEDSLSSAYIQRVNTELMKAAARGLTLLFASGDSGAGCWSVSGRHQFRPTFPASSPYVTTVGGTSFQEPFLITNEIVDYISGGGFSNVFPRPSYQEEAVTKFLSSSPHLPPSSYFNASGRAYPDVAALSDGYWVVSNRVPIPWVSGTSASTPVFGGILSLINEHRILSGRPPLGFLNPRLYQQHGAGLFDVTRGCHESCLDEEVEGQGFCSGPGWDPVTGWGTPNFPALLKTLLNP
UniProt Q969T4, sequence (Q969T4 whole entry, looked up): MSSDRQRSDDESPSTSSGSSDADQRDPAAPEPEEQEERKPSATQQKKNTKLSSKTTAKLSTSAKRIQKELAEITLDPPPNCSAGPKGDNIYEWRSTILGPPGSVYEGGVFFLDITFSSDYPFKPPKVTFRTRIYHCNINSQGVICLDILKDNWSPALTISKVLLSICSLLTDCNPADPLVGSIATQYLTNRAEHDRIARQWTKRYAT
UniProt O43617, sequence (O43617 whole entry, looked up): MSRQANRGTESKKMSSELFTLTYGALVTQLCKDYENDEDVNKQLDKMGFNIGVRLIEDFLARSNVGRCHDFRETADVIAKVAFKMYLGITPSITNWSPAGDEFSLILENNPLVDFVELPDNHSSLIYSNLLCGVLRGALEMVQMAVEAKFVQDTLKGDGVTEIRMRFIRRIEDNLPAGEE

Target | log2 fold change (erlotinib) | log2 fold change [1] | log2 fold change [2] | log2 fold change [3] | log2 fold change [4] | log2 fold change [5] | log2 fold change [6] | log2 fold change [7] | log2 fold change [8] | log2 fold change [9]
TUBA4A (UniProt P68366) | 0.016 | 0.048 | 0.048 | -0.038 | 0.069 | -0.04 | -0.037 | 0.027 | -0.015 | 0.075
TUBAL3 (UniProt A6NHL2) | 0.092 | 0.096 | 0.099 | 0.018 | 0.048 | 0.004 | 0.031 | -0.034 | -0.046 | 0.145
WDR47 (UniProt O94967) | 0.038 | 0.065 | -0.014 | -0.002 | -0.002 | 0.06 | 0.047 | 0 | 0.013 | 0.006
TMEM70 (UniProt Q9BUB7) | -0.286 | 0.03 | 0.023 | 0.257 | 0.008 | -0.09 | -0.063 | -0.039 | -0.007 | 0.053
TMEM128 (UniProt Q5BJH2) | -0.048 | 0 | 0.06 | 0.034 | -0.437 | 0.067 | -0.081 | -0.238 | -0.182 | 0.084
VPS13B (UniProt Q7Z7G8) | 0.032 | 0.024 | 0.028 | 0.009 | 0.048 | -0.025 | 0.032 | -0.017 | -0.052 | 0.058
UBE2E3 (UniProt Q969T4) | 0.063 | 0.112 | 0.152 | -0.034 | 0.083 | 0.009 | 0.014 | 0.045 | -0.028 | -0.019
TMEM63B (UniProt Q5T3F8) | -0.037 | 0.063 | -0.024 | -0.009 | -0.066 | 0.012 | -0.076 | -0.033 | 0.011 | 0.065
UGGT1 (UniProt Q9NYU2) | -0.027 | 0.016 | 0.007 | 0.007 | 0.018 | 0.014 | -0.012 | 0.019 | -0.015 | 0.005
WDR61 (UniProt Q9GZS3) | 0.021 | 0.066 | 0.051 | 0.027 | 0.057 | -0.016 | 0.01 | 0 | 0.077 | 0.026
TRAPPC13 isoform 5 (UniProt A5PLN9) | 0.133 | 0.047 | -0.028 | -0.047 | 0.084 | 0.021 | 0 | -0.038 | -0.005 | 0.009
XPO1 (UniProt O14980) | 0.019 | 0.118 | 0.045 | -0.06 | 0.061 | 0.041 | 0.051 | -0.036 | 0.002 | -0.027
TTI2 (UniProt Q6NXR4) | 0 | 0.053 | 0.003 | -0.035 | 0.029 | -0.036 | -0.095 | 0.046 | 0.008 | -0.028
USP34 (UniProt Q70CQ2) | 0.065 | 0.074 | 0.026 | -0.02 | 0.145 | -0.013 | 0.027 | -0.043 | 0.015 | -0.086
TRAPPC3 (UniProt O43617) | -0.032 | 0.102 | 0.025 | -0.001 | 0.021 | 0.069 | -0.047 | -0.018 | 0.008 | -0.077
XRCC5 (UniProt P13010) | 0.103 | 0.178 | -0.012 | -0.038 | 0.079 | 0.037 | 0.11 | -0.039 | -0.059 | -0.139
VPS33B (UniProt Q9H267) | 0.108 | 0.093 | -0.039 | -0.07 | 0.073 | 0.053 | 0.019 | 0.044 | -0.076 | -0.102
TMEM179B (UniProt Q7Z7N9) | 0.042 | -0.016 | 0.073 | 0.032 | -0.009 | 0.034 | -0.107 | -0.032 | -0.165 | -0.005
TPP1 (UniProt O14773) | 0.013 | 0.009 | 0.059 | -0.015 | -0.007 | 0.024 | 0.034 | -0.014 | -0.012 | -0.017
WDCP (UniProt Q9H6R7) | 0.083 | -0.003 | 0.058 | 0.065 | -0.015 | 0.134 | -0.022 | -0.068 | -0.012 | -0.011
TMEM177 (UniProt Q53S58) | 0.058 | 0.044 | 0.03 | -0.025 | 0.062 | -0.015 | -0.034 | 0.01 | 0.028 | 0.132
TP53BP1 isoform 2 (UniProt Q12888) | -0.011 | 0.019 | -0.017 | -0.001 | 0.012 | 0.043 | -0.024 | -0.078 | -0.057 | -0.077
USP7 (UniProt Q93009) | 0.089 | 0.139 | 0.046 | 0 | 0.159 | 0.004 | 0.068 | 0.085 | -0.04 | -0.003
XPNPEP3 (UniProt Q9NQH7) | 0.019 | -0.275 (active) | 0.017 | 0.06 | 0.067 | 0.026 | -0.005 | 0 | 0.005 | 0.083
TRAPPC11 (UniProt Q7Z392) | 0.044 | 0.136 | -0.027 | 0.017 | 0.105 | 0.059 | 0.027 | 0.062 | -0.019 | -0.001
TMTC3 (UniProt Q6ZXV5) | 0 | 0 | 0.007 | 0.023 | 0.042 | 0.002 | 0.001 | -0.001 | -0.064 | -0.014
WASHC3 (UniProt Q9Y3C0) | 0.029 | -0.015 | 0.053 | 0.007 | 0.12 | 0.036 | 0.017 | -0.114 | -0.041 | 0.059
UTP4 (UniProt Q969X6) | -0.05 | -0.07 | -0.009 | 0.005 | -0.082 | 0.026 | -0.022 | 0.012 | 0 | 0.06
VTI1A (UniProt Q96AJ9) | -0.07 | 0.026 | -0.037 | -0.014 | 0.015 | 0.087 | -0.055 | -0.002 | 0.019 | 0.005
UBA52 (UniProt P62987) | -0.113 | -0.266 | -0.659 | 0.093 | -0.311 | -0.024 | -0.029 | -0.082 | 0.165 | -0.04
